From PubChem
FMDV antiviral = antivirals against foot and mouth disease virus; Potency, µM (series often up to 57.9 µM), actives largely listed as inhibitors; AID 1159524; FMDV antiviral cell-based qHTS; 410,000 tested, 1.2% active; calls by dose curve; tested in HEK293T cells; further: read-out not given here; nearly all actives have a fitted effect of over 45% in size
Marburg entry inh = inhibitors of Marburg virus binding or cell entry; Marburg virus pseudotyped entry inhibition, cell reporter; Potency, µM (top dose mostly 37.8 µM), usual class: inhibitors; 300,000 tested, 1.8% active; calls by dose curve; tested in HEK293 cells
HCMV antiviral = inhibitors of human cytomegalovirus | HFF cells, HCMV-luciferase reporter, 72 h; active compounds read low | AID 1259415 | 410,000 tested, 4.5% active | activity change, negative = inhibition, % at 57.5 µM; in the data active means activity change below about -60%; inconclusive means no clear call, values can overlap the other calls; inactive means above about -39%
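After 16 h attachment at 37C, HFF cells received test compound and HCMV-luciferase (1 PFU/cell); reporter luminescence read 72 h later, data normalized against buffer-only and known inhibitor Salinomycin.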
Lassa entry inh = inhibitors of Lassa virus binding or cell entry. Lassa virus pseudotype entry inhibition, cell reporter. Potency, µM (top dose mostly 37.9 µM), most hits filed as inhibitors. 300,000 tested, 1.2% active. AID 540256; calls by dose curve; tested in HEK293 cells; further: nearly all actives have a fitted effect of over 50% in size
Each line names hits and unclear results; the compound was inactive in the other large screens; ! = not confirmed by another sample. Only some compounds are listed: those with a hit (about 6.2% of all), similar ones and a draw of the others.

O=C(/C=C/c1cccc([N+](=O)[O-])c1)NC(=S)Nc1ccc(CN2CCOCC2)cc1	FMDV antiviral inconclusive, HCMV antiviral -72, Lassa entry inh inconclusive
O=C(N/N=C1\C[C@@H](O)[C@@H](O)[C@@H]2[C@@H]3C(=O)N(Cc4ccc5c(c4)OCO5)C(=O)[C@@H]3CC[C@H]12)OCc1ccccc1	none (no result: FMDV antiviral, HCMV antiviral, Lassa entry inh)
O=C(Nc1ccnn1C1CCN(C2CCCCC2)CC1)c1ccccc1	none (no result: Marburg entry inh, Lassa entry inh)
CNc1nc2cnc(-c3cc(OC)c(OC)c(OC)c3)cc2n1Cc1ccccc1	none (no result: FMDV antiviral, Marburg entry inh, Lassa entry inh)
COc1ccc(-c2[nH]ncc2-c2ccc(Cl)cc2)c(O)c1	FMDV antiviral inconclusive, HCMV antiviral -65
Cn1cc(-c2cc3n(n2)CCC(=O)N3CCCC(=O)NCc2ccccc2Cl)c2ccccc21	Lassa entry inh inconclusive (no result: Marburg entry inh)
COc1ccc(NC(=O)c2c(-c3ccccc3)c(-c3ccccc3)nn(C)c2=O)cc1OC	none
Cc1ccccc1NC(=O)CN1C(=O)NC2(CCc3ccccc32)C1=O (stereo not given)	none (no result: Marburg entry inh, Lassa entry inh)
CCNC(=S)N/N=C/c1cc(C)ccc1C	none
Cc1ccccc1NC(=O)c1cn(-c2ccccc2)nc1-c1ccccc1	FMDV antiviral inconclusive, HCMV antiviral inconclusive
C[C@@H]1C(c2ccccc2)=CC(=O)c2nc3ccccc3cc2[C@@H]1C(=O)N1CCCC1	none (no result: FMDV antiviral, HCMV antiviral, Lassa entry inh)
Cc1ccc(-c2nc3cc(C)ccc3o2)cc1	FMDV antiviral 10µM, Marburg entry inh inconclusive, Lassa entry inh 14µM
Cc1ccc(-n2nc(C)c(NC(=O)CCl)c2C)cc1	Marburg entry inh inconclusive, HCMV antiviral -101, Lassa entry inh 10µM
Cc1noc(C)c1S(=O)(=O)N1CCC(C(=O)NCCC2=CCCCC2)CC1	Marburg entry inh inconclusive, HCMV antiviral -102
Cc1sc2nc(CN3CCCC3)nc(NCc3ccncc3)c2c1C	Marburg entry inh inconclusive
CC(C)/C=C1\CC/C(=C\c2cccnc2)C1=O	FMDV antiviral 28.2µM (no result: Marburg entry inh, Lassa entry inh)
Cc1ccc(S(=O)(=O)Nc2c(C)n(C)n(-c3ccccc3)c2=O)cc1	HCMV antiviral -97.8!, Lassa entry inh inconclusive
Cc1c(C(=O)N2CC3CCC2C3)sc2ncnc(NCc3ccco3)c12 (stereo not given)	none (no result: Marburg entry inh, HCMV antiviral, Lassa entry inh)
COc1cc(/C=N/NS(=O)(=O)c2ccc3ccccc3c2)ccc1OCc1ccc(C(=O)O)cc1	Marburg entry inh 0.89µM, Lassa entry inh inconclusive
Cc1cccc(/C=C2\CCC(=C3SCCCS3)C2=O)c1	Marburg entry inh inconclusive, HCMV antiviral inconclusive, Lassa entry inh inconclusive
COc1ccc(C(=O)N2CCC3(CC2)CN(c2ccc(-c4ccccc4)cc2)C3)cc1	none (no result: Marburg entry inh, HCMV antiviral, Lassa entry inh)
CCN(CC)CCNC(=O)c1ccc(NC(=O)c2cccc(S(=O)(=O)N3CCc4ccccc43)c2)cc1	Marburg entry inh 8.9µM, HCMV antiviral inconclusive
CCCCCCn1c(SCC(=O)Nc2cc(C)on2)nc2ccccc2c1=O	Marburg entry inh inconclusive, HCMV antiviral -62.9, Lassa entry inh inconclusive
Cc1ccc(-n2ncc3c(Nc4ccc(Oc5ccccc5)cc4)ncnc32)c(C)c1	Lassa entry inh inconclusive (no result: Marburg entry inh)
Cc1c(C(=O)Nc2ccc(F)c(Cl)c2)oc2ccc(S(=O)(=O)N(C)C3CCCCC3)cc12	none (no result: Marburg entry inh)
O=C(Nc1cc(Sc2ccccn2)cc([N+](=O)[O-])c1)c1ccc([N+](=O)[O-])cc1	FMDV antiviral 22µM, Marburg entry inh inconclusive, Lassa entry inh inconclusive
Cc1cccn2c(=O)c3cc(C(=O)NCCN4CCOCC4)c(=N)n(Cc4ccc(F)cc4)c3nc12	Marburg entry inh inconclusive, HCMV antiviral -100.4, Lassa entry inh 5.62µM
C=C(C)CNC(=S)NN=C1c2ccccc2-c2ccccc21	Marburg entry inh inconclusive, Lassa entry inh inconclusive (no result: HCMV antiviral)
Cc1ccc(CNCC(O)(c2ccccc2)c2ccc(Cl)cc2)cc1 (stereo not given)	Marburg entry inh 10µM
CCCCCCCCN1C(=O)[C@@H](CC(=O)NCC2CCCCC2)C[C@@]2(C(=O)OC)C1=C[C@H](C1CCCC1)O[C@@H]2C	none (no result: FMDV antiviral, Marburg entry inh, Lassa entry inh)
O=C(N/N=C/c1c(O)n(-c2ccccc2Cl)c(=O)c2ccccc12)C1COc2ccccc2O1 (stereo not given)	Marburg entry inh inconclusive, Lassa entry inh inconclusive (no result: HCMV antiviral)
CN(CC(=O)Nc1cccc(F)c1)C(=O)c1cc(S(=O)(=O)N2CCN(c3ccccc3)CC2)ccc1Cl	FMDV antiviral inconclusive (no result: Marburg entry inh, Lassa entry inh)
Clc1ccc(CN(Cc2ccccc2)C(c2cccs2)c2nnnn2C2CCCC2)cc1 (stereo not given)	none
CC(C)CCNC(=O)C1CCN(S(=O)(=O)c2ccc3c(c2)CC(C)N3C(=O)C2CCC2)CC1 (stereo not given)	none
COc1ccc(CNc2nc3ccccc3n2Cc2ccc(Cl)cc2)cc1OC	Marburg entry inh 11µM, Lassa entry inh inconclusive
FC(F)(F)c1ccc(/C=N/NC(=S)NC2CCCCC2)cc1	none
O=C(CCl)Nc1cccc(-c2cnc3ccccc3n2)c1	FMDV antiviral 25.1µM, Marburg entry inh inconclusive, HCMV antiviral -98.1, Lassa entry inh inconclusive
O=c1c2ccccc2nnn1CSc1nnc(COc2ccc(Cl)cc2)n1Cc1ccco1	HCMV antiviral -60.0
CCOC(=O)CNC(=O)CSc1ncnc2c1cnn2-c1ccc(Cl)cc1	none
O=C1C(c2ccncc2)=C(O)c2ccccc21	Marburg entry inh 7.1µM, Lassa entry inh 7.9µM
Cc1c(/C=N/NC(=O)c2sc3ccccc3c2Cl)cnn1C	none
O=C(/C(=N/N=C/c1ccc(O)c(O)c1O)c1ccccc1)c1ccccc1	Marburg entry inh inconclusive, Lassa entry inh 8.91µM
CN(C)C(=O)c1ccc(-c2ccc3ncnc(N(C)C)c3c2)cc1	none (no result: Marburg entry inh, HCMV antiviral, Lassa entry inh)
Cc1cnc(C)c(-c2cc(F)cc3c2OC(CNC(=O)c2cc(Cl)ccc2F)C3)n1 (stereo not given)	none (no result: Marburg entry inh, HCMV antiviral, Lassa entry inh)
COc1ccc(/C=C/C(=O)O)cc1S(=O)(=O)NCc1ccco1	none
C=C1C(=O)OC2C=C(CO)CCC=C(CO)CC(OC(=O)C(C)C)C12 (stereo not given)	FMDV antiviral 40µM, Marburg entry inh inconclusive, Lassa entry inh inconclusive
Cc1[nH]c2ccccc2c1C(=O)CSC(=S)N(C)C	none
C=C(CN(C)C)C(=O)c1ccc(C)cc1C	Marburg entry inh inconclusive, HCMV antiviral -77, Lassa entry inh inconclusive
Brc1ccc2[nH]c3c(c2c1)CCC3	Marburg entry inh inconclusive, HCMV antiviral -70, Lassa entry inh 8.9µM
Fc1ccccc1Cn1c(-c2ccccc2)nc2ccccc21	FMDV antiviral inconclusive, HCMV antiviral -61, Lassa entry inh inconclusive
COc1ccc(N(CC(=O)NN=C2CCCCCCC2)S(=O)(=O)c2ccccc2)cc1	HCMV antiviral -64 (no result: FMDV antiviral)
COc1ccc(C(c2c(NC(=O)c3ccco3)sc(C)c2C)N2CCOCC2)cc1OC (stereo not given)	none (no result: Marburg entry inh, Lassa entry inh)
Cc1ccc(CNC(=O)c2cc3c(C)nc4ccccc4c3o2)cc1	FMDV antiviral 13µM, HCMV antiviral -70 (no result: Marburg entry inh, Lassa entry inh)
Cn1nnnc1SCc1nnc(-c2ccccc2Br)o1	Marburg entry inh inconclusive
O=C(NCc1cccs1)c1nc2c(nnn2Cc2ccccc2Cl)c(=O)[nH]1	FMDV antiviral inconclusive, Marburg entry inh inconclusive, HCMV antiviral -102.3, Lassa entry inh 11.2µM
CC(=O)c1sc2nc(-c3cccs3)cc(C(F)(F)F)c2c1N	none
CC(C)CCCCCCCCCCCCC(=O)NCC(=O)NC1C(C)OC(Nc2ncnc3nc[nH]c23)C(O)C1O (stereo not given)	FMDV antiviral inconclusive, Marburg entry inh inconclusive, HCMV antiviral -96, Lassa entry inh 0.079µM
Nc1nc(CCl)nc(Nc2ccccc2)n1	HCMV antiviral -91 (no result: Marburg entry inh, Lassa entry inh)
N#CC(C#N)=C(Nc1ccccc1)c1ccccc1	none
